Assay [1] is described as follows: NCI Yeast Anticancer Drug Screen. Data for the rad50 strain (AID 155).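 Also: 0% = growth of vehicle-only cultures of the same strain.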 The settings on record: S. cerevisiae rad50 strain growth inhibition, active compounds read high. In short, it runs like this: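 Cells are treated with compound, grown, and their growth is then scored against vehicle-only cultures of the same repair-deficient yeast strain.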
Assay [2] is described as follows: NCI Yeast Anticancer Drug Screen. Data for the mec2-1 strain (AID 157). The conditions noted are these: S. cerevisiae mec2-1 strain, active compounds read high. Put shortly:
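Test agents were screened against the mec2-1 yeast strain, with defined DNA repair or cell cycle alteration. Growth was scored as inhibition against vehicle-only controls.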

Assay [3] can be described thus: NCI Yeast Anticancer Drug Screen. Data for the sgs1 mgt1 strain (AID 161).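 Also: 0% = growth of cultures given vehicle only.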 The settings on record: S. cerevisiae sgs1 mgt1 strain, active compounds read high. Put shortly: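 Mutant yeast exposed to compound; growth scored against vehicle-only wells.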
Assay [4] is described as follows: NCI Yeast Anticancer Drug Screen. Data for the cln2 rad14 strain (AID 165).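 Also: 0% = growth equal to vehicle treated cultures.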 The conditions noted are these: S. cerevisiae cln2 rad14 strain, active compounds read high. In short, it runs like this:
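Growth of compound-exposed yeast (cln2 rad14 genotype) measured and expressed as inhibition relative to vehicle.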

A short description of assay [5]: NCI Yeast Anticancer Drug Screen. Data for the bub3 strain (AID 167). The conditions noted are these: S. cerevisiae bub3 mutant strain, active compounds read high. Put shortly: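 Part of a panel of yeast mutants defective in DNA damage repair or cell cycle regulation. Each strain is grown with compound, and inhibition is calculated relative to solvent-treated cultures.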

A short description of assay [6]: NCI Yeast Anticancer Drug Screen. Data for the mlh1 rad18 strain (AID 175). The conditions noted are these: S. cerevisiae mlh1 rad18 strain growth inhibition, active compounds read high. Put shortly: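 In this whole-cell yeast screen, a strain with altered DNA damage repair is challenged with compound, and its growth is measured against matched vehicle-treated controls.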

The mark [7] stands for this setting: at 5.0 µM (retest, dose inferred, filed as 0.5).
Setting [8] is: at 50.0 µM (retest, dose inferred, filed as 5.0).

Structures are written as SMILES. Compounds without any hit were thinned out: in the full panel of roughly 79,000, 15% have a hit. A number with no mark means an inactive call. The source made the active and inactive calls. Rule as the data show it: active = growth inhibition above about 70%; inactive = the rest.

As for `O=C(Nc1c(Cl)cccc1Cl)Oc1cccc2cccnc12`, the growth inhibition in assay [1] (setting [7]) was 58%; in assay [1] (setting [8]) it was 97% (active); in assay [1] (at 50.0 µM), 88.5% (active); in assay [2] (setting [7]) it was 35%; in assay [2] (setting [8]) it was 98% (active); in assay [2] (at 50.0 µM), 90.6% (active). Besides, the growth inhibition in assay [3] (setting [7]) is 60%; in assay [3] (setting [8]), 99% (active); in assay [3] (at 50.0 µM), 90.6% (active); in assay [4] (setting [7]) it was 20%; in assay [4] (setting [8]) it was 98% (active); in assay [4] (at 50.0 µM), 88% (active). Also, the growth inhibition was 42% in assay [5] (setting [7]); 96% (active) in assay [5] (setting [8]); 89.4% (active) in assay [5] (at 50.0 µM); 57% in assay [6] (setting [7]); 97% (active) in assay [6] (setting [8]); 88.3% (active) in assay [6] (at 50.0 µM).
`CCCCCN(CCCCC)CC(O)c1cc2ccccc2c2ccccc12` (configuration not stated): the growth inhibition in assay [1] (setting [7]) is -1%; in assay [1] (setting [8]), 98% (active); in assay [1] (at 50.0 µM), 99.3% (active); in assay [2] (setting [7]), 11%; in assay [2] (setting [8]) it was 99% (active); in assay [2] (at 50.0 µM), 99.4% (active). The growth inhibition in assay [3] (setting [7]) was 18%; in assay [3] (setting [8]), 100% (active); in assay [3] (at 50.0 µM) it was 99.4% (active); in assay [4] (setting [7]) it was -12%; in assay [4] (setting [8]), 98% (active); in assay [4] (at 50.0 µM), 99.2% (active). Besides, the growth inhibition was -1% in assay [5] (setting [7]); 99% (active) in assay [5] (setting [8]); 99.3% (active) in assay [5] (at 50.0 µM); 27% in assay [6] (setting [7]); 99% (active) in assay [6] (setting [8]); 99.2% (active) in assay [6] (at 50.0 µM).
For the compound `CC(=O)OCC1OC(OC(C)=O)C(On2nnc3c(-c4ccccc4)c(C)nn32)C(OC(C)=O)C1OC(C)=O` (configuration not stated), the growth inhibition is 0% in assay [1] (setting [7]); 54% in assay [1] (setting [8]); 61.5% in assay [1] (at 50.0 µM); -1% in assay [2] (setting [7]); 71% (active) in assay [2] (setting [8]); 35.8% in assay [2] (at 50.0 µM). Besides, the growth inhibition in assay [3] (setting [7]) is 2%; in assay [3] (setting [8]), 76% (active); in assay [3] (at 50.0 µM), 47.8%; in assay [4] (setting [7]), 1%; in assay [4] (setting [8]), 52%; in assay [4] (at 50.0 µM), 41.1%. In addition, the growth inhibition in assay [5] (setting [7]) was -1%; in assay [5] (setting [8]) it was 59%; in assay [5] (at 50.0 µM) it was 16.1%; in assay [6] (setting [7]) it was -3%; in assay [6] (setting [8]), 58%; in assay [6] (at 50.0 µM), 36.2%.
As for `O=C(CC(=O)c1ccccc1)CC1(O)CCCCC1`, the growth inhibition in assay [1] (setting [7]) was 22%; in assay [1] (setting [8]) it was 42%; in assay [1] (at 50.0 µM) it was 61.1%; in assay [2] (setting [7]), 2%; in assay [2] (setting [8]) it was 16%; in assay [2] (at 50.0 µM), 78.9% (active). Further, the growth inhibition is 4% in assay [3] (setting [7]); 34% in assay [3] (setting [8]); 79.9% (active) in assay [3] (at 50.0 µM); -9% in assay [4] (setting [7]); 14% in assay [4] (setting [8]); 50.4% in assay [4] (at 50.0 µM). In addition, the growth inhibition is 15% in assay [5] (setting [7]); 86% (active) in assay [5] (setting [8]); 96% (active) in assay [5] (at 50.0 µM); 6% in assay [6] (setting [7]); 29% in assay [6] (setting [8]); 89.1% (active) in assay [6] (at 50.0 µM).
For the compound `CN(C)CCSc1cc(-c2ccccc2)c2ccccc2n1`, the growth inhibition in assay [1] (setting [7]) is -7%; in assay [1] (setting [8]) it was 90% (active); in assay [1] (at 50.0 µM), 59.5%; in assay [2] (setting [7]) it was 6%; in assay [2] (setting [8]) it was 87% (active); in assay [2] (at 50.0 µM), 29.9%. In addition, the growth inhibition was -8% in assay [3] (setting [7]); 91% (active) in assay [3] (setting [8]); 39.9% in assay [3] (at 50.0 µM); 26% in assay [4] (setting [7]); 94% (active) in assay [4] (setting [8]); 21.9% in assay [4] (at 50.0 µM). Moreover, the growth inhibition in assay [5] (setting [7]) is 9%; in assay [5] (setting [8]), 97% (active); in assay [5] (at 50.0 µM) it was 53.7%; in assay [6] (setting [7]) it was 15%; in assay [6] (setting [8]), 92% (active); in assay [6] (at 50.0 µM) it was 78.2% (active).
Turning to `N#Cc1cc2cccn2c2c1cnn2-c1ccccc1`, the growth inhibition in assay [1] (setting [7]) was -6%; in assay [1] (setting [8]), -5%; in assay [1] (at 50.0 µM), 19%; in assay [2] (setting [7]), 8%; in assay [2] (setting [8]), 4%; in assay [2] (at 50.0 µM), -6.8%. Also, the growth inhibition was -1% in assay [3] (setting [7]); -11% in assay [3] (setting [8]); -1.5% in assay [3] (at 50.0 µM); 3% in assay [4] (setting [7]); 7% in assay [4] (setting [8]); 9.65% in assay [4] (at 50.0 µM). Moreover, the growth inhibition was 6% in assay [5] (setting [7]); 5% in assay [5] (setting [8]); -46.9% in assay [5] (at 50.0 µM); -10% in assay [6] (setting [7]); 12% in assay [6] (setting [8]); -2.95% in assay [6] (at 50.0 µM).
On to `CC(C)CCCCCCCCCCCCC(=O)NCC(=O)NC1C(C)OC(Nc2ncnc3nc[nH]c23)C(O)C1O` (configuration not stated), for which the growth inhibition in assay [1] (setting [7]) is 22%; in assay [1] (setting [8]), 22%; in assay [1] (at 50.0 µM), 29.1%; in assay [2] (setting [7]), 54%; in assay [2] (setting [8]), 32%; in assay [2] (at 50.0 µM) it was 9.55%. Also, the growth inhibition in assay [3] (setting [7]) was 43%; in assay [3] (setting [8]), 45%; in assay [3] (at 50.0 µM), 34.5%; in assay [4] (setting [7]), 5%; in assay [4] (setting [8]) it was 10%; in assay [4] (at 50.0 µM) it was 2.2%. In addition, the growth inhibition in assay [5] (setting [7]) is 58%; in assay [5] (setting [8]) it was 23%; in assay [5] (at 50.0 µM), 77.1% (active); in assay [6] (setting [7]), 52%; in assay [6] (setting [8]) it was 35%; in assay [6] (at 50.0 µM) it was 19.4%.
With `O=[N+]([O-])c1ccc(-c2nc3ccc(F)cc3[nH]2)o1`, the growth inhibition was 73% (active) in assay [1] (setting [7]); 99% (active) in assay [1] (setting [8]); 99.6% (active) in assay [1] (at 50.0 µM); 90% (active) in assay [2] (setting [7]); 99% (active) in assay [2] (setting [8]); 99.8% (active) in assay [2] (at 50.0 µM). Moreover, the growth inhibition in assay [3] (setting [7]) was 86% (active); in assay [3] (setting [8]), 100% (active); in assay [3] (at 50.0 µM) it was 99.7% (active); in assay [4] (setting [7]) it was 34%; in assay [4] (setting [8]) it was 98% (active); in assay [4] (at 50.0 µM), 98.5% (active). The growth inhibition in assay [5] (setting [7]) was 70% (active); in assay [5] (setting [8]), 100% (active); in assay [5] (at 50.0 µM), 99.7% (active); in assay [6] (setting [7]), 94% (active); in assay [6] (setting [8]), 99% (active); in assay [6] (at 50.0 µM), 99.7% (active).
`O=[N+]([O-])c1ccc2c(c1)OCO2`: the growth inhibition was 0% in assay [1] (setting [7]); 22% in assay [1] (setting [8]); 68.2% in assay [1] (at 50.0 µM); 1% in assay [2] (setting [7]); 4% in assay [2] (setting [8]); 8% in assay [2] (at 50.0 µM). In addition, the growth inhibition was -2% in assay [3] (setting [7]); 3% in assay [3] (setting [8]); 69.7% in assay [3] (at 50.0 µM); 1% in assay [4] (setting [7]); 0% in assay [4] (setting [8]); 6.95% in assay [4] (at 50.0 µM). Besides, the growth inhibition in assay [5] (setting [7]) is 0%; in assay [5] (setting [8]), 3%; in assay [5] (at 50.0 µM), 37%; in assay [6] (setting [7]), -4%; in assay [6] (setting [8]), 5%; in assay [6] (at 50.0 µM) it was 67.7%.

The record behind these values is PubChem BioAssay (NCI).
